Experimental findings from PubChem BioAssay are described below.

Assay [1] deals with Wnt5a (protein binding on small-molecule microarray). The assay can be described thus: small molecules binding Wnt5a protein – biophysical, small-molecule microarray, 635/667 nm fluorescence, primary screen (AID 1142).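 Note: fluorescence read at 667 nm with signal to noise per printed feature.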 The conditions noted are these: 635 nm fluorescence, higher = more signal.
The nature of assay [2]: ATP-based viability of Huh7 replicon cells – cell-based, CellTiter-Glo luminescence, basal, 48 h, cytotoxicity control for HCV replication inhibitor project, primary screen (AID 1143).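 Note: Huh7 hepatoma cells carrying a hepatitis C replication reporter with no stimulus; test concentration not given here.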 The conditions noted are these: higher = more signal, called active from +8 up or from −8 down.
The nature of assay [3]: Pseudomonas biofilm growth suppression – PAO1 strain, BacTiter-Glo luminescence, LB-PBS, primary screen (AID 1144). The settings on record: P. aeruginosa PAO1 biofilm, 12 h, higher = more signal.
Assay [4] is described as follows: basal CRE-LacZ reporter activity in PC12 – cell-based, unstimulated, primary screen (AID 1145). The settings on record: no forskolin, luminescence, 4.5 h, higher = more signal, called active from +8 up or from −8 down.
A short description of assay [5]: forskolin-driven CRE-LacZ activity in PC12 – cell-based, CRE-LacZ reporter, forskolin-stimulated, primary screen (AID 1146).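 Note: PC12 cells with 6xCRE LacZ reporter stimulated by forskolin 10 µM; beta-galactosidase reporter signal reflecting CREB driven transcription.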 The settings on record: luminescence, 4.5 h, higher = more signal, called active from +8 up or from −8 down.
The target of assay [6] is Streptavidin (Streptomyces avidinii) (UniProt P22629). Put plainly: compounds binding control protein streptavidin – biophysical, small-molecule microarray, 635/667 nm fluorescence, artefact control for SMM compound annotation, primary screen (AID 1147).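 Note: signal reflects streptavidin binding to arrayed compounds as a control protein.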 The conditions noted are these: higher = more signal.
Assay [7] can be described thus: probe aInhba binding on compound microarray – biochemical, small-molecule microarray, 635/667 nm fluorescence, primary screen (AID 1148).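 Note: score merges 667nm spot fluorescence with signal-to-noise for antibody binding to printed compounds.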 The settings on record: higher = more signal.
The target in assay [8] is Torsin-1A (Homo sapiens) (UniProt O14656). The assay can be described thus: TOR1A wild-type binding on microarray – cell lysate, small-molecule microarray, lysate, 635/667 nm, primary screen (AID 1149). The settings on record: COS7 hTOR1A-WT lysate, 635 nm fluorescence, higher = more signal.
For assay [9] the target is unchanged. The assay can be described thus: torsin A mutant lysate binding on microarrays – cell lysate, small-molecule microarray, COS7 lysate, 635/667 nm fluorescence, primary screen (AID 1150).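 Note: score pools 667 nm emission and signal to noise measuring lysate protein binding.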 The conditions noted are these: COS7 hTOR1A mutant lysate, 635 nm fluorescence, higher = more signal.
Assay [10] deals with Sonic hedgehog protein (Shh). Put plainly: Sonic hedgehog microarray binding compounds – biochemical, small-molecule microarray, 635/667 nm fluorescence, primary screen (AID 1151).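 Note: Shh protein binding to compounds spotted on small-molecule microarray slides; score combines spot fluorescence intensity with signal-to-noise across triplicate slides.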 The conditions noted are these: 635 nm fluorescence, higher = more signal.
Assay [11] in a line: optical density shifts of acrAB sulA E. coli – strain DRC41, OD650, 48 h, E. coli filamentation inducer project, primary screen (AID 1152).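 Note: E. coli MC1000 strain DRC41 lacking acrAB efflux pump and sulA.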 The settings on record: higher = more signal, called active from +8 up or from −8 down.
Assay [12] in a line: probe aLefty1 binding on compound microarray – biochemical, small-molecule microarray, 635/667 nm fluorescence, primary screen (AID 1153).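 Note: score merges spot fluorescence with signal-to-noise ratio from the scanned slide images.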 The conditions noted are these: higher = more signal.
Assay [13] is described as follows: plasmodial surface anion channel blockers, osmotic lysis – cell-based, P. falciparum Indochina, OD700, 1 h, primary screen (AID 1154). The settings on record: P. falciparum Indochina infected RBC osmotic lysis, higher = more signal, called active from +8 up or from −8 down.
Assay [14] is described as follows: plasmodial surface anion channel blockers, osmotic lysis – cell-based, P. falciparum Indochina, OD700, 2 h, primary screen (AID 1155).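 Note: lysis reports solute entry through the parasite surface anion channel PSAC.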 The settings on record: P. falciparum Indochina infected erythrocytes, higher = more signal, called active from +8 up or from −8 down.
The nature of assay [15]: changes in parasitized red cell lysis, either direction – P. falciparum Indochina, OD700, 3 h, PSAC antagonist project, primary screen (AID 1156). The settings on record: P. falciparum-infected erythrocytes, osmotic lysis, higher = more signal, called active from +8 up or from −8 down.
Assay [16] can be described thus: plasmodial surface anion channel blockers, osmotic lysis – cell-based, P. falciparum Indochina, OD700, 18 h, primary screen (AID 1157). The settings on record: P. falciparum Indochina infected erythrocytes, osmotic lysis OD700, 18 h; higher = more signal, called active from +8 up or from −8 down.
A short description of assay [17]: S6 kinase pathway phospho-S6 level changes – cell-based, A549, cytoblot, luminescence, serum-stimulated, primary screen (AID 1158).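 Note: serum-stimulated A549 lung adenocarcinoma cells; signal is phosphorylated S6 detected by cytoblot immunostaining with HRP secondary.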 The settings on record: 5 h, higher = more signal.
Assay [18] has as its target NADPH oxidase 2 (Homo sapiens) (UniProt P04839). The assay can be described thus: compounds shifting NOX2 Amplex Red fluorescence – cell-based, HEK293-NOX2, PMA-stimulated, NOX inhibitor project, primary screen (AID 1159). Note: test concentration not given here. The conditions noted are these: 45 min, higher = more signal, called active from +8 up or from −8 down.
Assay [19] has as its target NADPH oxidase 4 (Homo sapiens) (UniProt Q9NPH5). Put plainly: compounds shifting NOX4 Amplex Red fluorescence – cell-based, HEK293-NOX4, tetracycline-induced, NOX inhibitor project, primary screen (AID 1160). The settings on record: HEK293-NOX4, Amplex Red H2O2 fluorescence, 45 min; higher = more signal, called active from +8 up or from −8 down.
For assay [20], the target named is NADPH oxidase 5 (Homo sapiens) (UniProt Q96PH1). Put plainly: compounds shifting NOX5 Amplex Red fluorescence – cell-based, HEK293-NOX5, NOX inhibitor project, primary screen (AID 1161). The settings on record: HEK293-NOX5, ionomycin, 45 min, higher = more signal.

Calls of active or inactive are those of the source. Unless noted, the rule behind the calls is not given here.

Streptavidin (Streptomyces avidinii), sequence (P22629 whole entry, looked up): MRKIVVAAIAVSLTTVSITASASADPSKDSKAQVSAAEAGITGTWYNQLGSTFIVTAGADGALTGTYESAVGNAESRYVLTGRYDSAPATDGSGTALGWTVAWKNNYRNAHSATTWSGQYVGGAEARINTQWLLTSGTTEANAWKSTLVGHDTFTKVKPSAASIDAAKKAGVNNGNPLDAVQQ
Torsin-1A (Homo sapiens), sequence (O14656 whole entry, looked up): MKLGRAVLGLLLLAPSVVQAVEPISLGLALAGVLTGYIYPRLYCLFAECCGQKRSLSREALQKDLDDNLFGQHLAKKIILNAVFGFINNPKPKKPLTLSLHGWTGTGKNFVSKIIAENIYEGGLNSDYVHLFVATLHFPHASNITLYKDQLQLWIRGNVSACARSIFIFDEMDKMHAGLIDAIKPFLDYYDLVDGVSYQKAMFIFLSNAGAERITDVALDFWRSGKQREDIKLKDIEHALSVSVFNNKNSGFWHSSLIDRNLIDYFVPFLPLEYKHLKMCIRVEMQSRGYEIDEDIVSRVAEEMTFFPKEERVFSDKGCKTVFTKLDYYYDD
NADPH oxidase 4 (Homo sapiens), sequence (Q9NPH5 whole entry, looked up): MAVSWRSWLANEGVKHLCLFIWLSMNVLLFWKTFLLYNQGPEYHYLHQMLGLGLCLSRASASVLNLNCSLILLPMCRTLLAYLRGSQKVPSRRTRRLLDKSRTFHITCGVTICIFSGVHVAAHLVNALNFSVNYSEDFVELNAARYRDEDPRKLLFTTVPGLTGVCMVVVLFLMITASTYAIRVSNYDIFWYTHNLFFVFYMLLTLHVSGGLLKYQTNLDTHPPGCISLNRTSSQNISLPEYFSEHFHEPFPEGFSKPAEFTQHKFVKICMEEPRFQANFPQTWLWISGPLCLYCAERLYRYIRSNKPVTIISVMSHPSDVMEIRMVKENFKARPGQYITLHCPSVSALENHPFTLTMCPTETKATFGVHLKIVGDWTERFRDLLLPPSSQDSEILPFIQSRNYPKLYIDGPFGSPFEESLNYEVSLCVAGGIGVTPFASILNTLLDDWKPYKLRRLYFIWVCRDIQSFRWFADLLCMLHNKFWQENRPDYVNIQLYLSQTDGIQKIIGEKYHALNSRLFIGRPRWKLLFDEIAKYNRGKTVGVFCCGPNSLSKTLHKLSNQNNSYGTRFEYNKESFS
NADPH oxidase 5 (Homo sapiens), sequence (Q96PH1 whole entry, looked up): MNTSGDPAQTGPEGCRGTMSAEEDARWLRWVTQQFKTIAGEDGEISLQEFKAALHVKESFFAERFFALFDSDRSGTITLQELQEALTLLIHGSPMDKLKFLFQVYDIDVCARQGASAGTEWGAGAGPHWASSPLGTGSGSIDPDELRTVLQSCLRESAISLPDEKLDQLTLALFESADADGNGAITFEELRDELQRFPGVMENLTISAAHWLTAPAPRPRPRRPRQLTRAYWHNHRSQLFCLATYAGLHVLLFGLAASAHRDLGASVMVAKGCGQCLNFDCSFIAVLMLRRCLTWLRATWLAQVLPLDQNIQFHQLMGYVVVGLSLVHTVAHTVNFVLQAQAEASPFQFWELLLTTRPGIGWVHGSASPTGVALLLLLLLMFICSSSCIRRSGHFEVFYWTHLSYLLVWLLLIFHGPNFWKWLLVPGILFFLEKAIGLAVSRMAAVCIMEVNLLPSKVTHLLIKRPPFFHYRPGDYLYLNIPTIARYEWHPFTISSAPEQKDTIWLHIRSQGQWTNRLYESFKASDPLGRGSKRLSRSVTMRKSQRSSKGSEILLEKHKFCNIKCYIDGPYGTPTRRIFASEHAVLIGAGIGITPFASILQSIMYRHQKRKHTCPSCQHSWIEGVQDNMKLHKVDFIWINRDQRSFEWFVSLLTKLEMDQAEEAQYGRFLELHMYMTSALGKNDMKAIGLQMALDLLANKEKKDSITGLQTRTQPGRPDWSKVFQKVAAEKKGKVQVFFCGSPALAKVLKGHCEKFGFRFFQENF
NADPH oxidase 2 (Homo sapiens), sequence (P04839 whole entry, looked up): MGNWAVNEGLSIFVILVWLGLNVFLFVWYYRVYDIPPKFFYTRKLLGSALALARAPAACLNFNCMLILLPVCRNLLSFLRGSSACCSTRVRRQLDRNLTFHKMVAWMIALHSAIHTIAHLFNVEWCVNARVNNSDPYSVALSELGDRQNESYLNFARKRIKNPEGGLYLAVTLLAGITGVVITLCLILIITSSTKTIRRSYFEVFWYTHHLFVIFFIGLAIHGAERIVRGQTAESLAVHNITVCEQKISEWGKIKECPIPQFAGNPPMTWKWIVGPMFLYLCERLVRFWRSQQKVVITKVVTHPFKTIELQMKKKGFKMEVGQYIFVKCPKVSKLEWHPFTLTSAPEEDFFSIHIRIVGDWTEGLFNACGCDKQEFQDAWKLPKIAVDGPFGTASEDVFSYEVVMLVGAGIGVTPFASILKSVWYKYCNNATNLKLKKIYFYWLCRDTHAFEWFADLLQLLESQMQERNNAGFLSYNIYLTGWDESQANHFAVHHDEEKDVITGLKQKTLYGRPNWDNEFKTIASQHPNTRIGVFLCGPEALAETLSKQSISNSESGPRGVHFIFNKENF

As to `C[C@@]1([C@@H](NS(=O)(=O)c2cccc3cccnc23)c2ccc(-c3ccccc3)cc2)C[C@H]1C1CCCCC1`, the composite z-score is 0.17 in assay [1]; 1.15 in assay [6]; 0.417 in assay [7]; -0.293 in assay [8]; 0.0327 in assay [9]; -0.517 in [10]. Further, the composite z-score in [12] worked out at 1.31. For the same compound, the z-score in assay [2] is -2.15 (inactive); in [3], 0.33 (inactive); in [4] it was 0.583 (inactive); in assay [5], -0.152 (inactive); in assay [11] it was -2.47 (inactive); in [13], 0.668 (inactive). Moreover, the z-score was 0.367 (inactive) in [14]; 1.39 (inactive) in assay [15]; 0.691 (inactive) in [16]; -0.79 in assay [17]; 0.168 (inactive) in assay [18]; -0.61 (inactive) in assay [19]. In assay [20], the z-score is -1.99.
With `CCCCCCc1nc(Cc2cc(OC)c(OC)c(OC)c2)c(C)c2c1[Si](C(C)C)(C(C)C)OC2`, the composite z-score in assay [1] was 0.0854; in assay [6] it was -0.0336; in assay [7], 0.0275; in assay [8] it was 0.246; in assay [9] it was 0.0486; in [10] it was 0.372. In assay [12], this compound came in with a composite z-score of -0.0547. Further, the z-score in [2] was -3.36 (inactive); in assay [3], -1.44 (inactive); in assay [4], 0.367 (inactive); in [5], -0.634 (inactive); in assay [11] it was 1.41 (inactive); in assay [13] it was 2.71 (inactive). Besides, the z-score was -0.23 (inactive) in [14]; 0.906 (inactive) in [15]; -0.471 (inactive) in assay [16]; 2.51 in assay [17]; -0.25 (inactive) in [18]; -0.588 (inactive) in [19]. Besides, the z-score in assay [20] is -2.37.
Regarding `C=C(CCCC)/C(=C/C[C@@H](OC(C)=O)c1ccc(OCCO)cc1)c1cc(C(=O)OC)ccc1OC`, the composite z-score in assay [1] was -0.0169; in assay [6], 0.313; in assay [7], -0.176; in [8] it was 0.929; in assay [9], 0.687; in assay [10], 1.04. In assay [12], this compound showed a composite z-score of -0.0518. The z-score in assay [2] was -3.57 (inactive); in assay [3], 0.412 (inactive); in [4], 5.45 (inactive); in assay [5] it was 0.574 (inactive); in assay [11] it was -0.195 (inactive); in assay [13], 23.7 (active). The z-score in [14] was 6.34 (inactive); in assay [15], 1.86 (inactive); in assay [16] it was 1.19 (inactive); in [17], -0.265; in assay [18] it was -0.958 (inactive); in assay [19], -1.43 (inactive). For the same compound, the z-score in assay [20] was -1.98.
As to `O=C/C=C/c1ccc(-c2ccccc2)cc1`, the composite z-score in [1] is -0.166; in assay [6], 0.175; in [7], -0.101; in assay [8], -0.0497; in assay [9] it was 0.0552; in assay [10], 0.083. Moreover, in assay [12], the composite z-score is -0.0186. The z-score in [2] was -2.73 (inactive); in assay [3] it was 1.68 (inactive); in assay [4], 2.11 (inactive); in assay [5] it was 3.74 (inactive); in assay [11], 1.06 (inactive); in [13], 2.39 (inactive). In addition, the z-score in [14] is -0.681 (inactive); in [15], -0.103 (inactive); in assay [16], -2.17 (inactive); in [17] it was 1.04; in assay [18] it was 0.388 (inactive); in [19] it was -1.85 (inactive). For the same compound, the z-score in [20] was found to be 0.605.
Turning to `C=CCNC(=O)[C@@H]1[C@H]2C(=O)O[C@H](c3ccccc3)[C@H](c3ccccc3)N2[C@H](c2ccc(OCCO)cc2)[C@@]12C(=O)Nc1ccc(C#CCNC(N)=O)cc12`, the composite z-score in assay [1] was 0.0977; in assay [6], 0.987; in assay [7], -0.0195; in assay [8], 0.564; in assay [9], 0.19; in [10] it was 0. The compound further came in with a composite z-score in assay [12] of 0.124. For the same compound, the z-score in [2] is 0.414 (inactive); in assay [3], 0.0575 (inactive); in assay [4], 0.155 (inactive); in assay [5], 0.0297 (inactive); in assay [11], -0.582 (inactive); in assay [13] it was 2.55 (inactive). Further, the z-score in assay [14] is 0.268 (inactive); in [15], 0.422 (inactive); in [16] it was -0.0239 (inactive); in [17], 0.386; in [18], 1.88 (inactive); in [19], 1.2 (inactive). The z-score in assay [20] was -0.268.
